The record followed here is PubChem BioAssay (NCI).

Test systems include HCT-15 colon; SNB-19 CNS; U251 CNS; PC-3 prostate; SK-MEL-5 melanoma; UACC-62 melanoma; LOX IMVI melanoma; SK-MEL-28 melanoma; SK-MEL-2 melanoma; SN12C renal; UO-31 renal; ACHN renal; CAKI-1 renal; A498 renal; CCRF-CEM leukemia; MOLT-4 leukemia; SNB-75 CNS; EKVX NSCLC; TK-10 renal.
Common to all, as to assay: NCI-60 one-dose screen, 48 h (100 = growth as untreated, 0 = no growth, -100 = all killed)
Conditions in all cases: 10 µM unless noted

The panel holds about 83,000 compounds, 20% with a hit somewhere; the sample as a whole holds those more often.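 Method: cells in 96-well plates; compound added at one concentration; 48 h incubation; percent growth measured; values under 10 scored active.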 A number with no mark means an inactive call. Active and inactive are the calls of the source.

`C(=C\c1nc2ccccc2[nH]1)/c1nc2ccccc2[nH]1`: the growth in the test with HCT-15 colon is 100%; in the test on SNB-19 CNS it was 109%; with U251 CNS, 106%; with PC-3 prostate, 90%; in the test on SK-MEL-5 melanoma, 92.8%; with UACC-62 melanoma it was 91.1%. Moreover, the growth in the test on LOX IMVI melanoma is 98.1%; in the test on SK-MEL-28 melanoma, 104%; in the test on SK-MEL-2 melanoma, 107%; in the test with SN12C renal, 100%; in the test on UO-31 renal it was 81.8%; in the test on ACHN renal, 93.3%. For the same molecule, the growth with CAKI-1 renal is 96.6%; in the test on A498 renal it was 83.7%; in the test on CCRF-CEM leukemia, 93.5%; with MOLT-4 leukemia it was 80.4%.
On to `O=C(/C=C/C12c3ccccc3C(c3ccccc31)C1C(=O)N(c3ccccc3)C(=O)C12)c1ccccc1` (stereo not given), for which the growth in the test on HCT-15 colon is -25.8% (active); in the test on SNB-75 CNS, 34.2%; in the test on SNB-19 CNS, 31.2%; in the test on U251 CNS, 7.97% (active); in the test with PC-3 prostate, 21.2%; in the test with SK-MEL-5 melanoma, -67.1% (active). The growth with UACC-62 melanoma is 1.31% (active); in the test with LOX IMVI melanoma, -81.4% (active); in the test on SK-MEL-28 melanoma it was 2.04% (active); in the test with SK-MEL-2 melanoma, 24.5%; in the test with EKVX NSCLC it was 8.88% (active); in the test on SN12C renal, 15%. The growth is -77.5% (active) with UO-31 renal; 20.8% in the test with TK-10 renal; -15% (active) with ACHN renal; 45.8% with CAKI-1 renal; 9.95% (active) in the test on CCRF-CEM leukemia; 11% in the test with MOLT-4 leukemia.
As to `C[C@@H]1C(=O)N(C[C@H](Cc2ccccc2)N(Cc2ccccc2)Cc2ccccc2)[C@]1(Cc1ccccc1)C(=O)OC(C)(C)C`, the growth in the test on HCT-15 colon is 70.9%; in the test with SNB-75 CNS it was 71.3%; with SNB-19 CNS, 66.9%; in the test with U251 CNS, 49.2%; in the test with PC-3 prostate it was 27.9%; with SK-MEL-5 melanoma, 45.5%. For the same molecule, the growth in the test on UACC-62 melanoma was 60.6%; in the test with LOX IMVI melanoma, 62.8%; in the test on SK-MEL-28 melanoma, 92%; in the test with EKVX NSCLC it was 53.2%; with SN12C renal, 56.8%; in the test on UO-31 renal it was 41.2%. The growth was 63.9% with ACHN renal; 55.2% in the test with CAKI-1 renal; 8.49% (active) in the test with A498 renal; 70% in the test with CCRF-CEM leukemia; 63.8% with MOLT-4 leukemia.
Regarding `Nc1ccc(S(=O)(=O)Nc2ccsc2-c2nc(-c3ccccc3)no2)cc1`, the growth was 34.1% with HCT-15 colon; 54.8% with SNB-75 CNS; 69.3% in the test with SNB-19 CNS; 41.7% in the test with U251 CNS; 53.1% in the test with PC-3 prostate; 65.9% in the test on SK-MEL-5 melanoma. Also, the growth in the test on UACC-62 melanoma is 50.7%; with LOX IMVI melanoma, 68%; with SK-MEL-28 melanoma, 71.2%; in the test with SK-MEL-2 melanoma, 32.3%; in the test on EKVX NSCLC, 73%; in the test on SN12C renal, 84.8%. Also, the growth with UO-31 renal is 71.3%; with ACHN renal, 87.8%; in the test with CAKI-1 renal, 53.8%; in the test with A498 renal, 61.2%; in the test with CCRF-CEM leukemia, 53.2%; with MOLT-4 leukemia, 36.5%.
As for `CCCCCOC(=O)c1ccc(NC(=O)CNCC(C)C)cc1`, the growth with HCT-15 colon is 86.8%; with SNB-75 CNS, 86.3%; in the test on SNB-19 CNS, 90.6%; in the test with U251 CNS it was 93.1%; with PC-3 prostate, 65.8%; in the test with SK-MEL-5 melanoma it was 95.7%. The growth with UACC-62 melanoma was 91.6%; in the test on LOX IMVI melanoma, 94.4%; in the test with SK-MEL-28 melanoma it was 105%; in the test on SK-MEL-2 melanoma, 103%; with EKVX NSCLC, 90.8%; in the test with SN12C renal, 94%. In addition, the growth with UO-31 renal is 66.5%; in the test on TK-10 renal, 98.5%; with A498 renal, 71.8%; with CCRF-CEM leukemia, 74.3%; in the test on MOLT-4 leukemia, 86.5%.
Regarding `Clc1ccc(-c2nc(NCCc3ccccc3)nc3c(NCCc4ccccc4)cnn23)cc1`, the growth with HCT-15 colon was 72.9%; with SNB-75 CNS, 85.6%; in the test on SNB-19 CNS, 85.6%; in the test on U251 CNS, 48.4%; in the test with PC-3 prostate, 51.7%; in the test on SK-MEL-5 melanoma, 94.2%. The growth was 73.2% with UACC-62 melanoma; 60.9% with LOX IMVI melanoma; 75.2% in the test with SK-MEL-28 melanoma; 79.6% in the test with SK-MEL-2 melanoma; 79.5% in the test with EKVX NSCLC; 80.7% with SN12C renal. Further, the growth in the test with UO-31 renal was 86.7%; in the test with TK-10 renal, 60.1%; in the test with ACHN renal, 98.7%; in the test on A498 renal, 71.4%; with CCRF-CEM leukemia, 82.6%; in the test with MOLT-4 leukemia it was 89.1%.
In the case of `COc1ccc(/C=N/NC(=O)Cn2c(-c3ccc(S(C)(=O)=O)cc3)nc3cc(Cl)ccc32)cc1`, the growth with HCT-15 colon is 17.5%; in the test on SNB-75 CNS it was 26.5%; in the test with SNB-19 CNS it was 21.6%; with U251 CNS, 10.4%; with PC-3 prostate, 18.4%; in the test on SK-MEL-5 melanoma, 12.7%. Further, the growth in the test with UACC-62 melanoma was 26.1%; in the test on LOX IMVI melanoma, 30.8%; in the test with SK-MEL-28 melanoma it was 52.7%; in the test with SK-MEL-2 melanoma, 21.2%; in the test with EKVX NSCLC, 25.3%; in the test with SN12C renal, 27.3%. The growth was 43.2% in the test with UO-31 renal; 36.8% in the test with TK-10 renal; 30.3% in the test with ACHN renal; 42% in the test with CAKI-1 renal; 21.4% in the test with A498 renal; 1.56% (active) with CCRF-CEM leukemia. For the same molecule, the growth with MOLT-4 leukemia is 12.9%.
For the molecule `N#Cc1c(Oc2ccc([N+](=O)[O-])cc2)nc2sc3cc(Cl)ccc3n2c1=N`, the growth was 102% in the test with HCT-15 colon; 74.8% in the test on SNB-19 CNS; 75.9% in the test with U251 CNS; 76.7% with PC-3 prostate; 58.1% in the test on SK-MEL-5 melanoma; 79.3% in the test with UACC-62 melanoma. Also, the growth in the test with LOX IMVI melanoma is 92.1%; in the test on SK-MEL-28 melanoma, 84.1%; in the test with SK-MEL-2 melanoma it was 84.5%; in the test on EKVX NSCLC, 84%; in the test with SN12C renal it was 91%; in the test on UO-31 renal, 72.5%. Also, the growth with TK-10 renal is 49.9%; in the test with ACHN renal, 100%; with CAKI-1 renal it was 111%; in the test with A498 renal, 100%; with CCRF-CEM leukemia it was 96.5%; in the test with MOLT-4 leukemia, 77.3%.
For `CCO/C=N/C1=C(C#N)C(c2ccc(OC)cc2)c2c(c3ccccc3n(C)c2=O)O1` (stereo not given), the growth was 103% in the test with HCT-15 colon; 78.1% with SNB-75 CNS; 101% in the test with SNB-19 CNS; 103% in the test with U251 CNS; 98.4% in the test on PC-3 prostate; 102% in the test on SK-MEL-5 melanoma. The growth in the test on UACC-62 melanoma was 98.7%; in the test on LOX IMVI melanoma it was 99.1%; with SK-MEL-28 melanoma it was 110%; in the test with SK-MEL-2 melanoma, 108%; in the test on EKVX NSCLC it was 101%; in the test on SN12C renal, 98.9%. For the same molecule, the growth is 72.8% with UO-31 renal; 112% in the test on TK-10 renal; 100% in the test on ACHN renal; 89.6% in the test with CAKI-1 renal; 111% in the test on A498 renal; 100% in the test with CCRF-CEM leukemia. For the same molecule, the growth with MOLT-4 leukemia was 103%.
